Source: PubChem BioAssay (EPA / NIEHS)
Inconclusive results are not listed. Activity calls are given as the source filed them. Rule for the calls: active = hit-call score of the fitted dose curve at least 0.9, where 1 is the maximum; inconclusive = response in the unintended direction; inactive = score below 0.9.

Legend:
[1] = molecular target: Serine/threonine-protein phosphatase PP1-alpha catalytic subunit (Homo sapiens) (UniProt P62136); assay: NVS_ENZ_hPPP1CA: NovaScreen (NVS) Enzymatic Assay for human Protein Phosphatase 1 Aatalytic subunit Alpha (PPP1CA) (AID 2283200)
Method in brief: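 Recombinant enzyme activity read by fluorescence with electrophoretic mobility shift separating substrate from product, 1.33 h after dosing; loss of signal vs DMSO baseline. Primary screen in duplicate at 25 uM; actives retested in concentration-response up to 50 uM.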

[2] = molecular target: human Protein Tyrosine Phosphatase Non-receptor Type 9 (PTPN9), PTPN9 (gene 5780) (UniProt P43378); assay: NVS_ENZ_hPTPN9: NovaScreen (NVS) Enzymatic Assay for human Protein Tyrosine Phosphatase Non-receptor Type 9 (PTPN9) (AID 2283209)
Method in brief: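 Sf9-expressed enzyme in a cell-free assay, fluorescence read 1.33 h after dosing with mobility-shift separation of substrate and product. Tested at 25 uM in duplicate, then up to 50 uM; signal loss versus DMSO.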

[3] = molecular target: cAMP-dependent protein kinase catalytic subunit alpha (Homo sapiens) (UniProt P17612); assay: NVS_ENZ_hPKA: NovaScreen (NVS) Enzymatic Assay for human Protein Kinase A (PKA) (AID 2283192)
Method in brief: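 Recombinant human PKA with specific fluorescent substrate, product separated by electrophoretic mobility shift, read 1 h after dosing. Primary screen at 25 uM in duplicate; actives then run in concentration-response up to 50 uM, activity relative to DMSO.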

[4] = molecular target: human Phosphoinositide 3-kinase alpha (PI3Ka), PIK3CA (gene 5290) (UniProt P42336); assay: NVS_ENZ_hPI3Ka: NovaScreen (NVS) Enzymatic Assay for human Phosphoinositide 3-kinase alpha (PI3Ka) (AID 2283196)
Method in brief: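 Chemicals were first screened at 25 uM in duplicate, then hits were run as concentration series up to 50 uM. Enzyme activity was measured by fluorescence after mobility-shift separation, with loss of signal relative to DMSO taken as activity.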

[5] = molecular target: human Phosphatase and Tensin Homolog (PTEN), PTEN (gene 5728) (UniProt P60484); assay: NVS_ENZ_hPTEN: NovaScreen (NVS) Enzymatic Assay for human Phosphatase and Tensin Homolog (PTEN) (AID 2283203)
Method in brief: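 Cell-free recombinant human PTEN with fluorescent substrate; product separated by electrophoretic mobility shift and read by fluorescence 1 h after dosing. Primary screen in duplicate at 25 uM, actives followed in concentration series versus DMSO.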

[6] = molecular target: Tyrosine-protein phosphatase non-receptor type 14 (Homo sapiens) (UniProt Q15678); assay: NVS_ENZ_hPTPN14: NovaScreen (NVS) Enzymatic Assay for human Protein Tyrosine Phosphatase Non-receptor Type 14 (PTPN14) (AID 2283206)
Method in brief: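 Cell-free recombinant human PTPN14 with fluorescent substrate, read 0.5 h after dosing by fluorescence and electrophoretic mobility shift separating substrate from product. Primary screen at 25 uM in duplicate; hits run to 50 uM maximum; loss of signal versus DMSO.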

[7] = molecular target: human Protein Tyrosine Phosphatase Non-receptor Type 4 (PTPN4), PTPN4 (gene 5775) (UniProt P29074); assay: NVS_ENZ_hPTPN4: NovaScreen (NVS) Enzymatic Assay for human Protein Tyrosine Phosphatase Non-receptor Type 4 (PTPN4) (AID 2283208)
Method in brief: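 Cell-free assay of PTPN4 expressed in Sf9 cells, using a fluorescent substrate with product separated by mobility shift; read 1.33 h after dosing. Single-point screen at 25 uM, then concentration-response up to 50 uM. Loss of signal relative to DMSO.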

[8] = molecular target: human Phosphodiesterase 5 (PDE5), PDE5A (gene 8654) (UniProt O76074); assay: NVS_ENZ_hPDE5: NovaScreen (NVS) Enzymatic Assay for human Phosphodiesterase 5 (PDE5) (AID 2283194)
Method in brief: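 Recombinant human PDE5 with specific substrate, read 1 h after dosing by fluorescence with electrophoretic mobility-shift separation of substrate and product. Initial single-concentration duplicate screen at 25 uM, actives followed in concentration series; loss of activity versus DMSO.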

[9] = molecular target: human Phosphodiesterase 10 (PDE10), PDE10A (gene 10846) (UniProt Q9Y233); assay: NVS_ENZ_hPDE10: NovaScreen (NVS) Enzymatic Assay for human Phosphodiesterase 10 (PDE10) (AID 2283195)
Method in brief: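 PDE10A, cell-free; 1 h incubation; fluorescence intensity + electrophoretic mobility shift separating substrate/product; DMSO = baseline; 25 uM duplicate primary, CRC up to 50 uM.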

PPP2CA (gene 5515) = PPP2CA (gene 5515) (UniProt P67775); assay: NVS_ENZ_hPPP2CA: NovaScreen (NVS) Enzymatic Assay for human Protein Phosphatase 2 Aatalytic subunit Alpha (PPP2CA) (AID 2283199)
Method in brief: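 Recombinant human PPP2CA with fluorescent substrate; product separated from substrate by electrophoretic mobility shift, read 1.33 h after dosing. Duplicate single-point at 25 uM, then singleton concentration-response up to 50 uM; loss of signal versus DMSO.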

[10] = molecular target: human Protein Tyrosine Phosphatase Non-receptor Type 1 (PTPN1), PTPN1 (gene 5770) (UniProt P18031); assay: NVS_ENZ_hPTPN1: NovaScreen (NVS) Enzymatic Assay for human Protein Tyrosine Phosphatase Non-receptor Type 1 (PTPN1) (AID 2283201)
Method in brief: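 Cell-free fluorogenic-substrate activity assay on recombinant enzyme, read 1.33 h after dosing by fluorescence and electrophoretic mobility shift; loss of signal vs DMSO baseline. Primary screen in duplicate at 25 uM, hits then run in concentration-response up to 50 uM.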

[11] = molecular target: Tyrosine-protein phosphatase non-receptor type 11 (Homo sapiens) (UniProt Q06124); assay: NVS_ENZ_hPTPN11: NovaScreen (NVS) Enzymatic Assay for human Protein Tyrosine Phosphatase Non-receptor Type 11 (PTPN11) (AID 2283202)
Method in brief: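 Recombinant human PTPN11 activity on a fluorescent substrate, with substrate/product separated by electrophoretic mobility shift; read 0.5 h after dosing, loss of signal vs DMSO. Duplicate 25 uM screen, then concentration-response up to 50 uM.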

[12] = molecular target: Tyrosine-protein phosphatase non-receptor type 13 (Homo sapiens) (UniProt Q12923); assay: NVS_ENZ_hPTPN13: NovaScreen (NVS) Enzymatic Assay for human Protein Tyrosine Phosphatase Non-receptor Type 13 (PTPN13) (AID 2283205)
Method in brief: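 Cell-free assay of recombinant human PTPN13 with a fluorescent substrate, product separated by electrophoretic mobility shift and read 0.5 h after dosing. Primary screen at 25 uM in duplicate, then concentration-response up to 50 uM. Loss of signal fitted against DMSO.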

[13] = molecular target: human Protein Tyrosine Phosphatase Receptor Type B (PTPRB), PTPRB (gene 5787) (UniProt P23467); assay: NVS_ENZ_hPTPRB: NovaScreen (NVS) Enzymatic Assay for human Protein Tyrosine Phosphatase Receptor Type B (PTPRB) (AID 2283211)
Method in brief: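 Recombinant human PTPRB with a fluorescent substrate, product separated by electrophoretic mobility shift; read 1 h after dosing. Primary screen in duplicate at 25 uM; actives then retested in concentration series; loss of signal versus DMSO.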

[14] = molecular target: human Protein Tyrosine Phosphatase Receptor Type M (PTPRM), PTPRM (gene 5797) (UniProt P28827); assay: NVS_ENZ_hPTPRM: NovaScreen (NVS) Enzymatic Assay for human Protein Tyrosine Phosphatase Receptor Type M (PTPRM) (AID 2283215)
Method in brief: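 Cell-free recombinant PTPRM with fluorogenic substrate; product separated from substrate by electrophoretic mobility shift and read by fluorescence, 1.33 h after dosing. Primary screen single concentration (25 uM) in duplicate; actives retested in concentration series; loss of signal versus DMSO.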

[15] = molecular target: human Protein Tyrosine Phosphatase Non-receptor Type 6 (PTPN6), PTPN6 (gene 5777) (UniProt P29350); assay: NVS_ENZ_hPTPN6: NovaScreen (NVS) Enzymatic Assay for human Protein Tyrosine Phosphatase Non-receptor Type 6 (PTPN6) (AID 2283210)
Method in brief: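 Cell-free assay with recombinant PTPN6 expressed in SF9 cells, fluorescent substrate, product separated from substrate by electrophoretic mobility shift; read 1.33 hours after dosing. Primary screen in duplicate at 25 uM, actives retested in concentration series; DMSO baseline.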

[16] = molecular target: human Rho Associated Coiled-coil Containing Protein Kinase 1 (ROCK1), ROCK1 (gene 6093) (UniProt Q13464); assay: NVS_ENZ_hROCK1: NovaScreen (NVS) Enzymatic Assay for human Rho Associated Coiled-coil Containing Protein Kinase 1 (ROCK1) (AID 2283214)
Method in brief: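 Cell-free recombinant human ROCK1 activity assay; fluorescent substrate and product separated by electrophoretic mobility shift, read 1 h after dosing. Screened in duplicate at 25 uM; loss of signal versus DMSO baseline scored as inhibition.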

[17] = molecular target: human Protein Tyrosine Phosphatase Receptor Type F (PTPRF), PTPRF (gene 5792) (UniProt P10586); assay: NVS_ENZ_hPTPRF: NovaScreen (NVS) Enzymatic Assay for human Protein Tyrosine Phosphatase Receptor Type F (PTPRF) (AID 2283213)
Method in brief: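 Cell-free fluorescence enzyme assay with recombinant protein and substrate; product separated by electrophoretic mobility shift. Read 1 h after dosing, single 25 uM duplicate screen, then concentration-response up to 50 uM; loss of signal vs DMSO.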

[18] = molecular target: human Protein Tyrosine Phosphatase Non-receptor Type 2 (PTPN2), PTPN2 (gene 5771) (UniProt P17706); assay: NVS_ENZ_hPTPN2: NovaScreen (NVS) Enzymatic Assay for human Protein Tyrosine Phosphatase Non-receptor Type 2 (PTPN2) (AID 2283207)
Method in brief: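 Cell-free recombinant enzyme with fluorescent substrate, product separated by electrophoretic mobility shift; read 1 h after dosing. Primary screen single concentration (25 uM) in duplicate; actives followed in concentration series; loss of signal versus DMSO.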

Sequence of human Phosphoinositide 3-kinase alpha (PI3Ka), PIK3CA (gene 5290) (P42336 whole entry, looked up): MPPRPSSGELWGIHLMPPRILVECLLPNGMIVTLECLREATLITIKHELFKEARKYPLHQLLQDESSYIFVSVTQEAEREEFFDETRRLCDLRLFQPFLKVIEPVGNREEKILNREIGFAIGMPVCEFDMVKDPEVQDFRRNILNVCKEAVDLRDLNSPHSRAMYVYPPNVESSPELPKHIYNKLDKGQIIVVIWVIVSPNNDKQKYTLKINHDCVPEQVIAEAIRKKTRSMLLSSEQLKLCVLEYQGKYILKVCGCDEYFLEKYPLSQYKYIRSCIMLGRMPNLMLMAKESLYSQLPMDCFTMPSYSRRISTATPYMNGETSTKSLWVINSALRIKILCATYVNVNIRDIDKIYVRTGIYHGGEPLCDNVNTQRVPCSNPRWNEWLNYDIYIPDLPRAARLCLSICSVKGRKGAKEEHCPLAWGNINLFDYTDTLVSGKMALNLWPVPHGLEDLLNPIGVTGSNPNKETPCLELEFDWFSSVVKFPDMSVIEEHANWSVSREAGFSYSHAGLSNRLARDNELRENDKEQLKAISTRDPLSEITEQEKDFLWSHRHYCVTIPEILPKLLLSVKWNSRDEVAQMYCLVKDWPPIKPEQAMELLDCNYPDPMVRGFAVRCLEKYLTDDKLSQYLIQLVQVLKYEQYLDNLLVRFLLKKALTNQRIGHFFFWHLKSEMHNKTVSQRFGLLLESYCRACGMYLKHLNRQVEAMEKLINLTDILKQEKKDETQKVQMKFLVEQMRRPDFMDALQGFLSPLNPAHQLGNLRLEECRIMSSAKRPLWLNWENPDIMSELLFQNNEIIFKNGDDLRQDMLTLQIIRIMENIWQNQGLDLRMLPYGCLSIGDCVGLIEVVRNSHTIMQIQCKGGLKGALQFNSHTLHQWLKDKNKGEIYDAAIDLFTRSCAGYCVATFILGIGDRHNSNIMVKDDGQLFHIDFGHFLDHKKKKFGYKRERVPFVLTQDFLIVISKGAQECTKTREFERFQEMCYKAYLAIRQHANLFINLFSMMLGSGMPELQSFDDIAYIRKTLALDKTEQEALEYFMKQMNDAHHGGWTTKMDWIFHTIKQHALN
Sequence of PPP2CA (gene 5515) (P67775 whole entry, looked up): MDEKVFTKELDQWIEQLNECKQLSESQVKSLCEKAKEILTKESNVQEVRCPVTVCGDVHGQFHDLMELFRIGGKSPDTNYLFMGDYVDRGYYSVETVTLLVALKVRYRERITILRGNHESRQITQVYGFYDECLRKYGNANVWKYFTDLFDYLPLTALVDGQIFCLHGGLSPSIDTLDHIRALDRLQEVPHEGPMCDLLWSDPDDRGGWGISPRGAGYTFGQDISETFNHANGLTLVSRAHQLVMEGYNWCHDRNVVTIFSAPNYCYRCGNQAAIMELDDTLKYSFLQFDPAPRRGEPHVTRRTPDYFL
Sequence of Tyrosine-protein phosphatase non-receptor type 14 (Homo sapiens) (Q15678 whole entry, looked up): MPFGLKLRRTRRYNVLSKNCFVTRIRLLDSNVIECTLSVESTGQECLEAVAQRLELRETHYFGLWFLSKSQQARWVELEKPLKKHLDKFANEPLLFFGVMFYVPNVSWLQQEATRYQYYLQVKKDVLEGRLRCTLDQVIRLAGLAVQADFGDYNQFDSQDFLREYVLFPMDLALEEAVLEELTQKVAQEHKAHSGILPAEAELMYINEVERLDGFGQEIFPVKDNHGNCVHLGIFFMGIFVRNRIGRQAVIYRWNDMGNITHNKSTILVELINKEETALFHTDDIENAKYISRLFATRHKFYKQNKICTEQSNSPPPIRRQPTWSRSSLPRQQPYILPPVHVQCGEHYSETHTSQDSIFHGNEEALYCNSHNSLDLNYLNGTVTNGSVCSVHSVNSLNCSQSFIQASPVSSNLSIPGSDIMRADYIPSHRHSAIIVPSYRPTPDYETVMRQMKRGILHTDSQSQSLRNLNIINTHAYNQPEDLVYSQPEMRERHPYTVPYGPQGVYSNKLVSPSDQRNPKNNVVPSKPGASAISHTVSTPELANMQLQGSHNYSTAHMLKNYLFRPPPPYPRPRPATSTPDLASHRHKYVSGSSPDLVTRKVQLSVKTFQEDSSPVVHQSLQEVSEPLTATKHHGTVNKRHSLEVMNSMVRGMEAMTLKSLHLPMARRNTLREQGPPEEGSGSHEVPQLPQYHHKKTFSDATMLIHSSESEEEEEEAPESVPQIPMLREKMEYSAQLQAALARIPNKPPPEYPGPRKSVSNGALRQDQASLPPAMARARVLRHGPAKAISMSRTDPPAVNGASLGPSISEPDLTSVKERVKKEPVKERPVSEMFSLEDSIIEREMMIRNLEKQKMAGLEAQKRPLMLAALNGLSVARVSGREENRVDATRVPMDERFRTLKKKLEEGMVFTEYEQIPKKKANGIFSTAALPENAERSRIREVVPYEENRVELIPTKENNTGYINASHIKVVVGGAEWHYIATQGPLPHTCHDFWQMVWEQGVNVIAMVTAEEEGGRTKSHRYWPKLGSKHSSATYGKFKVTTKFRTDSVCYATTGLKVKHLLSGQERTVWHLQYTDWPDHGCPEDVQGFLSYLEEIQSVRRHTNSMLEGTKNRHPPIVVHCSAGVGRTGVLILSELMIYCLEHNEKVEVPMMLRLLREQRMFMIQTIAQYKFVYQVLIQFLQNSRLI
Sequence of Serine/threonine-protein phosphatase PP1-alpha catalytic subunit (Homo sapiens) (P62136 whole entry, looked up): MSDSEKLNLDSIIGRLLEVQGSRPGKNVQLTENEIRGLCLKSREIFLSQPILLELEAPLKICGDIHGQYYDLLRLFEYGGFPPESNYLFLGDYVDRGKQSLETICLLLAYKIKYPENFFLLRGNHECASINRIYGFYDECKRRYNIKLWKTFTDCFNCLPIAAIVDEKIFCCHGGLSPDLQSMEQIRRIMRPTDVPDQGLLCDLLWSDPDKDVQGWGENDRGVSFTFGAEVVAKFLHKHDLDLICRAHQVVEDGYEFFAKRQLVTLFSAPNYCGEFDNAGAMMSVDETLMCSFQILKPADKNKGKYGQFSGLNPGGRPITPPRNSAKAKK
Sequence of human Phosphatase and Tensin Homolog (PTEN), PTEN (gene 5728) (P60484 whole entry, looked up): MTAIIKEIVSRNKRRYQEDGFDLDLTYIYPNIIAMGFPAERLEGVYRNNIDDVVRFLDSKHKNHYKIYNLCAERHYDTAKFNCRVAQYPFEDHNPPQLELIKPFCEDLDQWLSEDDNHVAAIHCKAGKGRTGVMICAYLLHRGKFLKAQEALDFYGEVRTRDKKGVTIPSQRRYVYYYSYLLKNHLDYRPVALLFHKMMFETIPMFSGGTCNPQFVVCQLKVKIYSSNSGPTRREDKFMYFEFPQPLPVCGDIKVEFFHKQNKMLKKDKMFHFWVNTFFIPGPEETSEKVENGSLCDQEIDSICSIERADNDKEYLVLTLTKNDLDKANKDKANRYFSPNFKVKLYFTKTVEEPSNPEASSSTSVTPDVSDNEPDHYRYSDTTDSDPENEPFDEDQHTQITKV
Sequence of human Phosphodiesterase 10 (PDE10), PDE10A (gene 10846) (Q9Y233 whole entry, looked up): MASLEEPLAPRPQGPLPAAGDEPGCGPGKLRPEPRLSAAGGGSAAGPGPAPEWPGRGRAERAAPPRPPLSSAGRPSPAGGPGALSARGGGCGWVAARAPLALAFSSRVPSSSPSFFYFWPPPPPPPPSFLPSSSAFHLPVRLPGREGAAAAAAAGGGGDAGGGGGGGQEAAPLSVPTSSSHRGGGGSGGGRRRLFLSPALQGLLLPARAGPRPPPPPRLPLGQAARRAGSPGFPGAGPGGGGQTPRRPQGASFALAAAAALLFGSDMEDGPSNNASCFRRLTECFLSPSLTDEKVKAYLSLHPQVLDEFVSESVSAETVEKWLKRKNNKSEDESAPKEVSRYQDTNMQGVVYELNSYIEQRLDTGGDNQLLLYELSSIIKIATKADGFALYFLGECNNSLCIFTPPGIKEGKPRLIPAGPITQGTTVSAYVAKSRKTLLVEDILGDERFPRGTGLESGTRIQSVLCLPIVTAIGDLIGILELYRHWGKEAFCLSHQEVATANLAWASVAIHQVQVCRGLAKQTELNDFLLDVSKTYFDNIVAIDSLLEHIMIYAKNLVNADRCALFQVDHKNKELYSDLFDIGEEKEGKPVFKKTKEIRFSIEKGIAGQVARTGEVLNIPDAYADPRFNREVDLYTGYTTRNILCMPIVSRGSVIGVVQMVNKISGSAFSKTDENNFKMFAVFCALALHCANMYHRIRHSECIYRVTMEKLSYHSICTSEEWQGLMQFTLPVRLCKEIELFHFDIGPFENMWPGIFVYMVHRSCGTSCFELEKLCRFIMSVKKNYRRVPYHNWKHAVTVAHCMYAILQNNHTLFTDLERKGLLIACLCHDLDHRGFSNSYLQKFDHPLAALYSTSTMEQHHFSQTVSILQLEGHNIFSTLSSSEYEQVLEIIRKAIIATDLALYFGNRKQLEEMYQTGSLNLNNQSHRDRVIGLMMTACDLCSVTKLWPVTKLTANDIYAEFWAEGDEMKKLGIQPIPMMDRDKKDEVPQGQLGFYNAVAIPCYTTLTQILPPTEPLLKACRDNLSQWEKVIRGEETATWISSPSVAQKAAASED
Sequence of human Protein Tyrosine Phosphatase Non-receptor Type 6 (PTPN6), PTPN6 (gene 5777) (P29350 whole entry, looked up): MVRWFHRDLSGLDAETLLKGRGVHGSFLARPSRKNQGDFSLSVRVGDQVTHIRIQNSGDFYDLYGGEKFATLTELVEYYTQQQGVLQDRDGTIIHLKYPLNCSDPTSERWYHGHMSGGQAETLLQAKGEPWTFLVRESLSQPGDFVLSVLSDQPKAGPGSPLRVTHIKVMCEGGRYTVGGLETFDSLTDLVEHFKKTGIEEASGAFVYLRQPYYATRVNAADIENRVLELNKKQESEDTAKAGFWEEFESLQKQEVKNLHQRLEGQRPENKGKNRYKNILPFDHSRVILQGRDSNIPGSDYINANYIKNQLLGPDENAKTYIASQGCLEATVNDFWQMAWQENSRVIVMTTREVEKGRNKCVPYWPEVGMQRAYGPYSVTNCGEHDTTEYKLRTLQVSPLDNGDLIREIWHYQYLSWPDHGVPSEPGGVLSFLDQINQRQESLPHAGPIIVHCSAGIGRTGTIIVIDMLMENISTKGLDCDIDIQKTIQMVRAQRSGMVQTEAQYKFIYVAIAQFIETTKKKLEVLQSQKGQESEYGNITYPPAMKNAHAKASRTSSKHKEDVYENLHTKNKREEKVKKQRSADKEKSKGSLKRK

## Cc1cc(Cl)ccc1OCC(=O)O
[1]
  outcome: inactive

## CC(C)(C)c1ccc(CSc2cnn(C(C)(C)C)c(=O)c2Cl)cc1
[2]
  AC50: 17 µM (active)

## N#Cc1nn(-c2c(Cl)cc(C(F)(F)F)cc2Cl)c(N)c1S(=O)C(F)(F)F (configuration not stated)
[3]
  outcome: inactive
[4]
  outcome: inactive

## C#CCOS(=O)OC1CCCCC1Oc1ccc(C(C)(C)C)cc1 (configuration not stated)
[5]
  outcome: inactive

## CCCCNC(=O)OCC#CI
[1]
  outcome: inactive
[6]
  outcome: inactive
[7]
  outcome: inactive

## CCCN(CCC)c1c([N+](=O)[O-])cc(S(N)(=O)=O)cc1[N+](=O)[O-]
[8]
  outcome: inactive
[9]
  outcome: inactive
[4]
  outcome: inactive
PPP2CA (gene 5515)
  outcome: inactive
[1]
  outcome: inactive
[10]
  outcome: inactive
[11]
  outcome: inactive
[12]
  outcome: inactive
[6]
  outcome: inactive
[13]
  outcome: inactive

## COc1cnc(OC)n2nc(NS(=O)(=O)c3c(OCC(F)F)cccc3C(F)(F)F)nc12
[9]
  outcome: inactive
PPP2CA (gene 5515)
  outcome: inactive

## Oc1ccccc1-c1ccccc1
[1]
  outcome: inactive

## CS/C(C)=N/OC(=O)N(C)SN(C)C(=O)O/N=C(\C)SC
[4]
  outcome: inactive

## COc1ccc(C(c2ccc(OC)cc2)C(Cl)(Cl)Cl)cc1
[11]
  outcome: inactive
[14]
  outcome: inactive

## CCOC(=O)CC(SP(=S)(OC)OC)C(=O)OCC (configuration not stated)
PPP2CA (gene 5515)
  outcome: inactive
[1]
  outcome: inactive

## COc1nc(C)nc(NC(=O)NS(=O)(=O)c2ccccc2CCC(F)(F)F)n1
[8]
  AC50: 25 µM (active)
[4]
  outcome: inactive

## C=CCC1=C(C)C(OC(=O)C2C(C=C(C)C)C2(C)C)CC1=O (configuration not stated)
[2]
  outcome: inactive
[15]
  outcome: inactive

## CC1COC(Cn2cncn2)(c2ccc(Oc3ccc(Cl)cc3)cc2Cl)O1 (configuration not stated)
[8]
  outcome: inactive
[16]
  outcome: inactive

## Cc1ccc(-c2c(Cl)nc(C#N)n2S(=O)(=O)N(C)C)cc1
[8]
  AC50: 11.7 µM (active)
[5]
  outcome: inactive
[17]
  outcome: inactive

## O=C(O)COc1nc(Cl)c(Cl)cc1Cl
[18]
  outcome: inactive

## COC(=O)c1ccccc1C(=O)OC
[4]
  outcome: inactive
